# The campaign covered roughly 66,000 compounds. About 960 (1.5%) showed an effect of 50% or more. The entries come from a sample that favours strong results as a whole.
# Tested on: Trypanosoma brucei
# Assay: Trypanosoma brucei 72 hour study
# Type: functional, organism-based
# Parameters: scale not given: in the data most compounds retested in dose-response had high values
structure (smiles),measurement,setting,value
O=C(C1CC1)N1CCCC1c1nnc2n1CCCCC2 (stereo not drawn),Percent Effect,"30 µM, 30.03 µM",-31.5%
CN(C)C(=O)CN1CCn2cc(Cn3cccn3)nc2C1.O=C(O)C(F)(F)F.O=C(O)C(F)(F)F,Percent Effect,"30 µM, 30.03 µM",-43.32%
CCNc1cc2c(nn1)CCN(C(=O)c1cc3cccc(C)c3o1)C2,Percent Effect,10 µM,-32.26%
same,Percent Effect,"30.3 µM, […]",29.79%
CC(C)CN1Cc2nc(N3CCCC(C)C3)ncc2C1=O (stereo not drawn),Percent Effect,"30 µM, 30.03 µM",-5.722%
Cl.Cl.O=C(CN1CCN(CC(O)C2CC2)CC1)NCc1ccccc1Cl (stereo not drawn),Percent Effect,"30.3 µM, […]",-15.94%
COc1ccc(C(=O)NCCCOC(C)c2ccccc2)c(OC)c1 (stereo not drawn),Percent Effect,"30.3 µM, […]",17.87%
OC(CNc1nc(C2CCCC2)nc2c1CCNCC2)C(F)(F)F (stereo not drawn),Percent Effect,"30 µM, 30.03 µM",99.48%
Cc1nc2c(c(NCC(O)C(F)(F)F)n1)CCNCC2 (stereo not drawn),Percent Effect,"30 µM, 30.03 µM",-77.95%
OC(CNc1ncnc2c1CCNCC2)C(F)(F)F (stereo not drawn),Percent Effect,"30 µM, 30.03 µM",-18.54%
N#Cc1cccc(CN2CCC3(CC2)CC(c2ccncc2)C(=O)N3)c1.O=C(O)C(F)(F)F.O=C(O)C(F)(F)F (stereo not drawn),Percent Effect,"30 µM, 30.03 µM",43.46%
CCOc1ncccc1NC(=O)c1cc(C)sc1C,Percent Effect,"30 µM, 30.03 µM",-36.47%
CCOc1ncccc1NC(=O)c1ccc(C)s1,Percent Effect,"30 µM, 30.03 µM",-25.8%
CCOc1ncccc1NC(=O)c1cc(C)c(C)s1,Percent Effect,"30 µM, 30.03 µM",63.47%
Cc1cc(C)c2cc(CNCc3ccc(C)o3)c3nn(C)c(=O)n3c2c1,Percent Effect,"30.3 µM, […]",-8.702%
Cc1cn2cc(-c3nc4c([nH]3)CCCNC4=O)nc2s1,Percent Effect,"30 µM, 30.03 µM",81.5%
COc1ccc(C2Nc3cc(Cl)ccc3C3=NCCN32)cc1CO (stereo not drawn),Percent Effect,"30.3 µM, […]",83.77%
Cc1cc(C)n(CC2CN(Cc3nc4ccccc4s3)CCO2)n1 (stereo not drawn),Percent Effect,"30.3 µM, […]",18.1%
O=C(Nc1ccccc1Cl)N1CCN(CC2CC2)[C@@H]2CS(=O)(=O)C[C@@H]21,Percent Effect,"30 µM, 30.03 µM",-39.32%
O=C(CC1CCCC1)N1C[C@H](OCc2ccncc2)[C@H]2OCCC[C@H]21.O=C(O)C(F)(F)F,Percent Effect,"30 µM, 30.03 µM",-16.6%
CNC(=O)CN1CC[C@H]2CN(C(=O)c3ccccc3C)C[C@H]2C1.O=C(O)C(F)(F)F,Percent Effect,"30.3 µM, […]",-31.13%
CCN(C)c1ncnc2c1CCN(C(=O)Cc1ccccn1)CC2.O=C(O)C(F)(F)F,Percent Effect,"30 µM, 30.03 µM",-43.42%
O=C(c1cc2cc(F)ccc2[nH]1)N1CCC(Nc2cccnn2)CC1,Percent Effect,"30.3 µM, […]",-6.499%
CN(C)CC1(O)CCN(S(=O)(=O)c2cccc(F)c2)C1 (stereo not drawn),Percent Effect,"30.3 µM, […]",-12.71%
CC(=O)N1CCC[C@@H](NCc2c[nH]c3ccccc23)[C@@H]1c1ccc(C)s1.Cl,Percent Effect,"30.3 µM, […]",-17.97%
CCn1c(CN2CCC(O)(c3ccc4c(c3)OCO4)CC2)cnc1SC.O=C(O)CC(O)(CC(=O)O)C(=O)O,Percent Effect,"30.3 µM, […]",-5.268%
Cl.c1cc(CNc2cnc(C3CCCN3)cn2)ccn1 (stereo not drawn),Percent Effect,"30.3 µM, […]",-6.296%
Cl.c1cc(NCc2ccncc2)nc(C2CCCNC2)c1 (stereo not drawn),Percent Effect,"30.3 µM, […]",-1.5%
CCNC(=O)[C@@H]1C[C@H](N)CN1Cc1ccc(Sc2ccc(C)cc2)o1,Percent Effect,"30.3 µM, […]",18.4%
CCOCc1cnc2n1CCN(C(=O)c1ccoc1C)C2C (stereo not drawn),Percent Effect,"30.3 µM, […]",-34.9%
CC1(C)CC(N(Cc2cccnc2)Cc2cccc(F)c2)CC(C)(C)N1.O=C(O)CC(O)(CC(=O)O)C(=O)O,Percent Effect,"30.3 µM, […]",92.81%
Cl.Cl.Cn1nc(C2CNCCO2)cc1CCOc1ccc(Cl)cc1 (stereo not drawn),Percent Effect,"30.3 µM, […]",53.46%
COCCn1ccc2cc(NC(=O)COC)ccc21,Percent Effect,"30 µM, 30.03 µM",51.21%
COc1cccc(N2Cc3nc(=O)n(C(C)C)n3C2=O)c1,Percent Effect,"30 µM, 30.03 µM",-40.88%
O=C(NCC1CC1)[C@@H]1CC[C@@H]2[C@@H](CCN2Cc2ccco2)O1.O=C(O)C(F)(F)F,Percent Effect,"30.3 µM, […]",-31.37%
Cc1ccccc1CNC(=O)Cn1ncc2c1c(C)nn2C,Percent Effect,"30.3 µM, […]",-7.192%
CN(C)CCO[C@H]1CN(CC2CC2)[C@@H]2CCCO[C@H]12.O=C(O)C(F)(F)F.O=C(O)C(F)(F)F,Percent Effect,"30.3 µM, […]",15.45%
Cl.O[C@@H]1CN(Cc2ccc(F)cc2)CC[C@H]1NCc1ccccn1,Percent Effect,"30.3 µM, […]",5.839%
Cc1nc(N2CCCC(N3CCCC3)C2)c2cnn(C)c2n1 (stereo not drawn),Percent Effect,"30 µM, 30.03 µM",50.19%
CCCn1ccnc1-c1cccc(NC(=O)C2CCCOC2)c1 (stereo not drawn),Percent Effect,"30.3 µM, […]",-87.17%
O=C(CC1CCCC1)N1CCn2cc(Cn3cccn3)nc2C1.O=C(O)C(F)(F)F,Percent Effect,"30.3 µM, […]",-840.1%
CN(C)c1cccc(C2CCCN2Cc2nnnn2C2CC2)c1 (stereo not drawn),Percent Effect,"30 µM, 30.03 µM",-5.59%
Cc1ccc2c(n1)N(Cc1cccnc1)CCN(C1CCOCC1)C2.O=C(O)C(F)(F)F.O=C(O)C(F)(F)F.O=C(O)C(F)(F)F,Percent Effect,"30 µM, 30.03 µM",-18.41%
CN(CCc1ccccn1)C(=O)c1cccs1.Cl,Percent Effect,"30 µM, 30.03 µM",-41.89%
CCNc1nc(-c2cccnc2)c(-c2ccnc(NCCO)n2)s1,Percent Effect,"30.3 µM, […]",9.967%
Cc1nc(C)c(COc2ccc(S(=O)(=O)N(C)C)cc2)s1,Percent Effect,"30 µM, 30.03 µM",-44.61%
Cc1nc[nH]c1CN1CCC2(CC1)CC(Nc1ncccn1)CO2.O=C(O)C(F)(F)F (stereo not drawn),Percent Effect,"30 µM, 30.03 µM",-22.29%
CO[C@H]1CN(C(=O)OC(C)(C)C)CC1NCc1cccn1C (stereo partly drawn),Percent Effect,"30 µM, 30.03 µM",-31.18%
Cc1ccnc(NC(=O)C2CCN(CCCc3cn[nH]c3)CC2)c1,Percent Effect,"30 µM, 30.03 µM",-19.03%
Cc1nccn1CCCn1cncc1-c1ccc2c(c1)CC(C)N2C.Cl (stereo not drawn),Percent Effect,"30.3 µM, […]",-10.42%
CNC(=O)CN1CCOCC2(C1)CN(C(=O)C(C)C)CCO2.O=C(O)C(F)(F)F (stereo not drawn),Percent Effect,"30 µM, 30.03 µM",-6.033%
O=C(NCCc1cccs1)[C@H]1CO[C@H]2CCN(C3CCC3)C[C@H]2C1.O=C(O)C(F)(F)F,Percent Effect,"30.3 µM, […]",-77.19%
Cc1cc2c(=O)n3c(nc2s1)CCN(Cc1[nH]cnc1C)CC3.Cl,Percent Effect,"30.3 µM, […]",-2.938%
Cc1cc(C2NC(=O)CN2Cc2ccc(Br)cc2)cc(C)c1O (stereo not drawn),Percent Effect,"30 µM, 30.03 µM",94.42%
CCOCC1c2c(cnn2CC2CC2)CCN1Cc1nccs1.O=C(O)C(F)(F)F.O=C(O)C(F)(F)F (stereo not drawn),Percent Effect,"30.3 µM, […]",-3.24%
Cc1noc(C)c1CN1CC[C@@H](OCC2CC2)[C@@H](Cc2ccccc2)C1.O=C(O)C(F)(F)F,Percent Effect,"30 µM, 30.03 µM",12.8%
O=C(O)c1cc(-c2ccc3c(c2)OCO3)cc(S(=O)(=O)NC2CC2)c1,Percent Effect,"30 µM, 30.03 µM",-10.73%
N#Cc1ccc(N2CCCC3(CCN(c4cccnc4)CC3)C2)cc1.O=C(O)C(F)(F)F,Percent Effect,"30.3 µM, […]",65.08%
CC(=O)N1CCC(NC(=O)Cc2csc(C(C)(C)C)n2)CC1,Percent Effect,"30.3 µM, […]",-5.92%
CCc1ccc(CN2CCCCC2c2n[nH]cc2-c2cc(C)no2)cc1.Cl (stereo not drawn),Percent Effect,"30.3 µM, […]",53.31%
COc1ccc(-c2cc(CN)nc3ccnn23)cc1.Cl,Percent Effect,"30.3 µM, […]",-10.95%
CN1CCN(S(=O)(=O)c2cccnc2)c2cnccc21,Percent Effect,"30.3 µM, […]",-3.164%
O=C(O)C(F)(F)F.O=C(c1cccs1)N1CCCC2(COCCN(c3cccnc3)C2)C1 (stereo not drawn),Percent Effect,"30.3 µM, […]",-669.5%
CN(C)C(=O)c1cccc(NC(=O)N(CCO)Cc2ccsc2)c1,Percent Effect,"30 µM, 30.03 µM",-3.434%
O[C@]12CC[C@H](CC1)N(Cc1ccc(F)cc1)C2CN1CCOCC1 (stereo partly drawn),Percent Effect,"30.3 µM, […]",-19.63%
CC1c2ncc(COc3cccnc3)n2CCN1Cc1cnn(C)c1.O=C(O)C(F)(F)F.O=C(O)C(F)(F)F (stereo not drawn),Percent Effect,"30.3 µM, […]",2.727%
Fc1ccc(CN2CCC(F)(F)C3(CCN(c4cnccn4)C3)C2)cc1.O=C(O)C(F)(F)F.O=C(O)C(F)(F)F (stereo not drawn),Percent Effect,"30.3 µM, […]",93.17%
CC(CC(=O)N1CCN(c2cnccn2)CC1)c1ccc(F)cc1 (stereo not drawn),Percent Effect,"30 µM, 30.03 µM",-67.22%
CCn1ncc(-c2cc(C(F)(F)F)nc(N3CCC(N)CC3)n2)c1C,Percent Effect,"30.3 µM, […]",100.2%
CN(Cc1ccc(N(C)C)cc1)C(=O)CSc1ccc(Br)cc1,Percent Effect,"30.3 µM, […]",12.7%
Cc1nn(C)c2cnn(CC(=O)NCc3ccccc3F)c12,Percent Effect,"30.3 µM, […]",-20.3%
CN1CCCC[C@@H]2[C@H]1[C@@H](c1ccccc1)CCN2C(=O)c1cccnc1,Percent Effect,"30.3 µM, […]",-28.46%
CN(C)c1nc2c(c(N3CCc4ccccc4C3)n1)CCNC2,Percent Effect,"30 µM, 30.03 µM",100.4%
C/C=C(\C)CN(CCN1CCOCC1)Cc1ccco1,Percent Effect,"30.3 µM, […]",-0.5994%
CN(C)c1ccc(C(CNS(=O)(=O)c2cccs2)N2CCCC2)cc1 (stereo not drawn),Percent Effect,"30 µM, 30.03 µM",-11.49%
CNC(=O)CN1CCCC(Cc2ccccc2OC)C1 (stereo not drawn),Percent Effect,"30.3 µM, […]",99.76%
Cc1noc([C@]23COC[C@H]2CN(C(=O)CN(C)C)C3)n1.O=C(O)C(F)(F)F,Percent Effect,"30.3 µM, […]",106.1%
Cn1ncc2c1CCCC2NCc1cccnc1 (stereo not drawn),Percent Effect,"30 µM, 30.03 µM",-8.249%
CCN(Cc1ccncc1)c1cc(C2CCNCC2)nc(C)n1,Percent Effect,"30 µM, 30.03 µM",-25.3%
O[C@@H]1CN(c2cnc3ccccc3n2)CC[C@H]1c1ccc2c(c1)OCO2,Percent Effect,"30 µM, 30.03 µM",-17.33%
CN1CCN(C(=O)[C@H]2C[C@H]3[C@H](CCN3Cc3cccs3)O2)CC1.O=C(O)C(F)(F)F.O=C(O)C(F)(F)F,Percent Effect,"30.3 µM, […]",-15.62%
O=C(c1cnc(-c2ccco2)s1)N1CCCCC1Cn1cccn1 (stereo not drawn),Percent Effect,"30.3 µM, […]",-0.6425%
CN(C)C1COC2(CCN(Cc3ccc4c(c3)OCO4)CC2)C1.O=C(O)C(F)(F)F.O=C(O)C(F)(F)F (stereo not drawn),Percent Effect,"30.3 µM, […]",39.28%
c1ccc(-c2cc(CNCCCN3CCCCC3)c3nnnn3c2)cc1,Percent Effect,"30.3 µM, […]",-3.089%
c1ccc(-c2cc(CNCCN3CCCC3)c3nnnn3c2)cc1,Percent Effect,"30.3 µM, […]",99.79%
c1ccc(-c2cc(CNCCN3CCOCC3)c3nnnn3c2)cc1,Percent Effect,"30.3 µM, […]",-21.36%
O=C(N1CCOCC1)N1CCc2ncnc(NC3CCC3)c2CC1.O=C(O)C(F)(F)F,Percent Effect,"30.3 µM, […]",-46.89%
O=C(Cn1cccn1)Nc1ccc(N2CCCCC2)cc1,Percent Effect,"30 µM, 30.03 µM",-14.86%
Cc1cccnc1[C@]1(O)CC[C@H]2CN(Cc3cccc(Cl)c3Cl)C[C@H]21.O=C(O)CC(O)(CC(=O)O)C(=O)O,Percent Effect,"30.3 µM, […]",-4.562%
Cc1ccc(SC2CCCC2)c(C(=O)NCCO)c1,Percent Effect,"30 µM, 30.03 µM",-19.93%
COc1cccc(CNCc2c(C(C)C)nn(C)c2N(C)C)c1OC,Percent Effect,"30 µM, 30.03 µM",101.8%
Cc1ccc(C(O)CNCc2c(C(C)C)nn(C)c2N(C)C)cc1 (stereo not drawn),Percent Effect,"30 µM, 30.03 µM",54.73%
CC(C)c1nn(C)c(N(C)C)c1CNCC(O)c1ccccc1 (stereo not drawn),Percent Effect,"30.3 µM, […]",9.453%
same,Percent Effect,"10 mM, 10 mM as filed; unlikely as a test dose",-25.34%
COCc1ccccc1CNCc1c(C(C)C)nn(C)c1N(C)C,Percent Effect,10 µM,-17.78%
CC(C)c1nn(C)c(N(C)C)c1CNCC(O)c1cccc(F)c1 (stereo not drawn),Percent Effect,10 µM,-45.99%
COc1ncccc1CNCc1c(C(C)C)nn(C)c1N(C)C,Percent Effect,"30.3 µM, […]",0.2022%
Cc1ccc(CN(CCCN2CCOCC2)Cc2[nH]cnc2C)o1.O=C(O)CC(O)(CC(=O)O)C(=O)O,Percent Effect,"30.3 µM, […]",-12.11%
